# Results from publication PMC5515408, “Sequence-specific DNA binding by MYC/MAX to low-affinity non-E-box motifs”.
# Whole data set: some 4,500 sequences, median “log2 normalized fluorescence” near -0.34, cut for the highest 2% near 3.3. The sample holds the highest values, similar sequences and a random draw of the others, so the mix is not that of the screen.
# Target: MAX:MAX (p21) (human, UniProt P61244-2 1-151)
# Assay: protein-binding microarray (anti-MAX antibody); PBM: 15 mM Tris-HCl pH 7.5, 100 mM KCl, 0.075% NP40, 7.5 mM beta-mercaptoethanol, 375 ng/ul BSA, 8 ng/ul poly(dA-dT):(dA-dT), 550 ng complex, 60 min, room tempe; high values mean tight binding
# Settings: protein: recombinant; tags: 6xHis; chain copies: 2; label: 3' end of printed strand (linker) attached to glass slide; dsDNA, one strand shown
# Summary of the method: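 Binding, given as log2 normalized fluorescence, was measured on a custom Agilent glass array. The array bore ~5000 unique 12-nt sequences spotted in triplicate and converted to double strands by primer extension. It was incubated with 550 ng of human His-tagged MYC:MAX or MAX:MAX dimers from E. coli for 60 min at room temperature in Tris-KCl buffer, pH 7.5, with NP40, BSA and poly(dA-dT) competitor, and bound protein was detected with anti-MAX and secondary antibodies and scanned at 543 nm.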
# Sequence of MAX:MAX (p21) (P61244 other isoform, or with tags, fused parts or gaps): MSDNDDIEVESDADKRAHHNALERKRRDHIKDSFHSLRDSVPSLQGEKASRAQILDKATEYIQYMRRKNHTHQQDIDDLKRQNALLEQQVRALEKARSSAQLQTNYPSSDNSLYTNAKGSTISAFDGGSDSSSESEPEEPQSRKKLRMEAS
row,Sequence,binding signal
1,CCGGCTGAGTTACGGTATTAATAGCTAAGATTACTATATCGACG,-0.516 log2 normalized fluorescence
2,CCGGCGAACACGTAGTATTAATAGCTAAGATTACTATATCGACG,2.25 log2 normalized fluorescence
3,CCGGCTGAAACGTGGAATTAATAGCTAAGATTACTATATCGACG,2.54 log2 normalized fluorescence
4,CCGGCTGAGCACTGGTATTAATAGCTAAGATTACTATATCGACG,-0.181 log2 normalized fluorescence
5,CCGGCGCAAACGTGGTATTAATAGCTAAGATTACTATATCGACG,2.98 log2 normalized fluorescence
6,CCGGCCGACACGTGGTATTAATAGCTAAGATTACTATATCGACG,3.12 log2 normalized fluorescence
7,CCGGCTGCCATGTGGGATTAATAGCTAAGATTACTATATCGACG,3.34 log2 normalized fluorescence
8,CCGGCGGGCACGTGGTATTAATAGCTAAGATTACTATATCGACG,3.35 log2 normalized fluorescence
9,CCGGCTGAACGCAAGTATTAATAGCTAAGATTACTATATCGACG,0.234 log2 normalized fluorescence
10,CCGGCTGTCACGTGGTATTAATAGCTAAGATTACTATATCGACG,3.12 log2 normalized fluorescence
11,CCGGCTTGCACGTGGTATTAATAGCTAAGATTACTATATCGACG,3.31 log2 normalized fluorescence
12,CCGGCTGACACGCGGTCTTAATAGCTAAGATTACTATATCGACG,3.32 log2 normalized fluorescence
13,CCGGCAGGCACGTGGTATTAATAGCTAAGATTACTATATCGACG,3.21 log2 normalized fluorescence
14,CCGGCTCGCACGTGGAATTAATAGCTAAGATTACTATATCGACG,3.31 log2 normalized fluorescence
15,CCGGCTGAGAGCGTGTATTAATAGCTAAGATTACTATATCGACG,2.11 log2 normalized fluorescence
16,CCGGCTTACACGTGTTATTAATAGCTAAGATTACTATATCGACG,3.4 log2 normalized fluorescence
17,CCGGCTGACACGTGTCTTTAATAGCTAAGATTACTATATCGACG,3.41 log2 normalized fluorescence
18,CCGGCTGATATTGCGTATTAATAGCTAAGATTACTATATCGACG,-0.611 log2 normalized fluorescence
19,CCGGCGAACACGTGGTATTAATAGCTAAGATTACTATATCGACG,3.34 log2 normalized fluorescence
20,CCGGCGGGCACGTGGTCTTAATAGCTAAGATTACTATATCGACG,3.13 log2 normalized fluorescence
21,CCGGCTGATACCTGGTGTTAATAGCTAAGATTACTATATCGACG,-0.298 log2 normalized fluorescence
22,CCGGCTGACGTGTCGTATTAATAGCTAAGATTACTATATCGACG,1.07 log2 normalized fluorescence
23,CCGGCTGACACGTAGCTTTAATAGCTAAGATTACTATATCGACG,1.51 log2 normalized fluorescence

row,Sequence,binding signal
1,CCGGCTGCCTCGTGGTATTAATAGCTAAGATTACTATATCGACG,3.36 log2 normalized fluorescence
2,CCGGCTGAACTCGGGTATTAATAGCTAAGATTACTATATCGACG,-0.618 log2 normalized fluorescence
3,CCGGCTGAGGTGGTGTATTAATAGCTAAGATTACTATATCGACG,-0.0636 log2 normalized fluorescence
4,CCGGCTGACACACGGTCTTAATAGCTAAGATTACTATATCGACG,1.84 log2 normalized fluorescence
5,CCGGCTGAGGGTGCGTATTAATAGCTAAGATTACTATATCGACG,0.326 log2 normalized fluorescence
6,CCGGCTGAGGCGGTGTATTAATAGCTAAGATTACTATATCGACG,-0.63 log2 normalized fluorescence
7,CCGGCATACACTTGGTATTAATAGCTAAGATTACTATATCGACG,1.54 log2 normalized fluorescence
8,CCGGCTGAAGGATTGTATTAATAGCTAAGATTACTATATCGACG,-0.589 log2 normalized fluorescence
9,CCGGCTGATCGCACGTATTAATAGCTAAGATTACTATATCGACG,0.308 log2 normalized fluorescence
10,CCGGCTGACACGTGTTATTAATAGCTAAGATTACTATATCGACG,3.29 log2 normalized fluorescence
11,CCGGCTGACACGTGGGTTTAATAGCTAAGATTACTATATCGACG,3.39 log2 normalized fluorescence
12,CCGGCGCCCACGTGGTATTAATAGCTAAGATTACTATATCGACG,3.43 log2 normalized fluorescence
13,CCGGCTTACACGTGGTCTTAATAGCTAAGATTACTATATCGACG,3.19 log2 normalized fluorescence
14,CCGGCTGGCACGTGGTTTTAATAGCTAAGATTACTATATCGACG,3.33 log2 normalized fluorescence
15,CCGGCTAACGCGTGGTATTAATAGCTAAGATTACTATATCGACG,3.26 log2 normalized fluorescence
16,CCGGCTGACACGTCGTTTTAATAGCTAAGATTACTATATCGACG,1.92 log2 normalized fluorescence
17,CCGGCTGAAGAACCGTATTAATAGCTAAGATTACTATATCGACG,-0.66 log2 normalized fluorescence
18,CCGGCTGATGAACAGTATTAATAGCTAAGATTACTATATCGACG,-0.468 log2 normalized fluorescence
19,CCGGCTAATACGTGGTATTAATAGCTAAGATTACTATATCGACG,1.49 log2 normalized fluorescence
20,CCGGCTAACACGTCGTATTAATAGCTAAGATTACTATATCGACG,2.38 log2 normalized fluorescence
21,CCGGCGACCACGTGGTATTAATAGCTAAGATTACTATATCGACG,3.3 log2 normalized fluorescence
22,CCGGCTGACACGTGTGTTTAATAGCTAAGATTACTATATCGACG,3.37 log2 normalized fluorescence
23,CCGGCTGATTCGATGTATTAATAGCTAAGATTACTATATCGACG,-0.732 log2 normalized fluorescence

row,Sequence,binding signal
1,CCGGCTGACCGCCGGTATTAATAGCTAAGATTACTATATCGACG,-0.241 log2 normalized fluorescence
2,CCGGCTGGCACGTGGTGTTAATAGCTAAGATTACTATATCGACG,3.4 log2 normalized fluorescence
3,CCGGCTGCCACGACGTATTAATAGCTAAGATTACTATATCGACG,1.79 log2 normalized fluorescence
4,CCGGCTGACCTGTGGTATTAATAGCTAAGATTACTATATCGACG,0.594 log2 normalized fluorescence
5,CCGGCCCGCCAAAGCATTTAATAGCTAAGATTACTATATCGACG,0.154 log2 normalized fluorescence
6,CCGGCTATTACGTGGTATTAATAGCTAAGATTACTATATCGACG,1.27 log2 normalized fluorescence
7,CCGGCTGATCGTCAGTATTAATAGCTAAGATTACTATATCGACG,-0.695 log2 normalized fluorescence
8,CCGGCTGCCACGTGGAATTAATAGCTAAGATTACTATATCGACG,3.31 log2 normalized fluorescence
9,CCGGCTGACACGTGGCCTTAATAGCTAAGATTACTATATCGACG,3.37 log2 normalized fluorescence
10,CCGGCTGAGTCCTCGTATTAATAGCTAAGATTACTATATCGACG,-0.692 log2 normalized fluorescence
11,CCGGCTGAAACTCGGTATTAATAGCTAAGATTACTATATCGACG,-0.697 log2 normalized fluorescence
12,CCGGCAGACACGATGTATTAATAGCTAAGATTACTATATCGACG,3.02 log2 normalized fluorescence
13,CCGGCTGACGCCTAGTATTAATAGCTAAGATTACTATATCGACG,-0.368 log2 normalized fluorescence
14,CCGGCTGACACGTTAGATTAATAGCTAAGATTACTATATCGACG,2.59 log2 normalized fluorescence
15,CCGGCCTACACGTGGTGTTAATAGCTAAGATTACTATATCGACG,3.19 log2 normalized fluorescence
16,CCGGCGCGCACGTGGTATTAATAGCTAAGATTACTATATCGACG,3.39 log2 normalized fluorescence
17,CCGGCTGACATGTGGTTTTAATAGCTAAGATTACTATATCGACG,2.98 log2 normalized fluorescence
18,CCGGCTGACACGTGAGGTTAATAGCTAAGATTACTATATCGACG,3.37 log2 normalized fluorescence
19,CCGGCTAGCACGTGGTATTAATAGCTAAGATTACTATATCGACG,3.44 log2 normalized fluorescence
20,CCGGCGTTCACGTGGTATTAATAGCTAAGATTACTATATCGACG,3.37 log2 normalized fluorescence
21,CCGGCTGAGACGCCGTATTAATAGCTAAGATTACTATATCGACG,-0.749 log2 normalized fluorescence
22,CCGGCTGAACGCCTGTATTAATAGCTAAGATTACTATATCGACG,0.727 log2 normalized fluorescence
